This is a sample that favours compounds with a hit; in the whole collection about 12% have one here.
m-calpain inh: calpain II (pig) inhibition | purified calpain II, fluorogenic peptide substrate, 30 min | inhibition, % at 16 µM | 0.37% of 220,000 active | AID 1236;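 active = inhibition above about 50%, limit read from the data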
L major viab: Leishmania major promastigote growth inhibition; AID 1063; 9% of 200,000 active; inhibition, % at 10 µM; Leishmania major promastigotes, resazurin fluorescence viability; in the data active = inhibition above about 50%;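 also: promastigotes grown with compound for 44 hours at 28 °C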
KCC2 mod: modulators of human KCC2 chloride dependent transport; 2.2% of 190,000 active; B-score of Tl+ flux slope (higher = more flux/activation; lower = inhibition) at 10 µM; AID 1456; KCC2 cells, thallium flux FluoZin-2 fluorescence;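 active = thallium flux slope and its plate-corrected score both differing from the plate sample mean at a set confidence after two filtering rounds, in either direction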;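 also: slope of fluorescence scaled to starting intensity during 10 to 20 s after thallium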
ROMK primary: modulators of human ROMK potassium channel; Tet-inducible ROMK, thallium flux fluorescence; actives lie on both sides; P48048; AID 1918; 2% of 130,000 active; B-score at 10 µM;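 active = signal ratio slope over the read window, or its plate-corrected B-score, at least 3 SD from the plate mean, either direction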;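 also: B-score of the F/F0 ratio slope over 7 to 12 s after thallium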
Target sequence (P48048 whole entry, looked up): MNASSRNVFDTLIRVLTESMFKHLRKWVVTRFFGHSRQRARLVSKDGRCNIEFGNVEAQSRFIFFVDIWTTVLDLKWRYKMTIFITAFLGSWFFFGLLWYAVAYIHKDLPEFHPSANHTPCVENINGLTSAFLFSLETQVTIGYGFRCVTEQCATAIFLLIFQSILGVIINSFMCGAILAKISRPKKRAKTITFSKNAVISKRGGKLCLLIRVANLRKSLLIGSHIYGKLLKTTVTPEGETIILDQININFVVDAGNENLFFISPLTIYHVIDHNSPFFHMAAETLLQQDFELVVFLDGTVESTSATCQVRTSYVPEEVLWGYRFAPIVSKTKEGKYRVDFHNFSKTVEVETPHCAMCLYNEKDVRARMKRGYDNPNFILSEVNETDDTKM
WT yeast gro inh: growth inhibition of WT yeast, mitochondrial fusion screen | mitochondrial fusion phenotypic screen, WT strain | inhibition, % at 10 µM | 2.1% of 190,000 active | AID 1362; in the data active = inhibition above about 58%; tested in S. cerevisiae
Hits are given with their value; n = inactive; x = not tested or not shown.

SMILES | m-calpain inh | L major viab | KCC2 mod | ROMK primary | WT yeast gro inh
COc1nc(-c2cnccn2)sc1C | n | n | n | n | n
O=C(N/N=C\c1ccc(-c2ccccc2[N+](=O)[O-])o1)C1COc2cc3ccccc3cc2O1 (stereo not given) | n | 96 | n | x | n
CCN(CC)S(=O)(=O)c1cc(NS(=O)(=O)c2ccccc2)ccc1C | 56.0 | 52.0 | n | x | n
CCN1CCN(c2ccc(NC(=O)c3cccc(OCc4ccccc4)c3)cc2)CC1 | n | n | n | n | n
CN(CC(O)COC(c1ccccc1)c1ccccc1)C1CCCCC1 (stereo not given) | n | n | n | n | n
Cc1n[nH]c(C)c1N1C(=O)c2cccc3cc(Br)cc(c23)C1=O | n | n | x | n | n
Cc1nc(C)c(C(=O)O)s1 | n | x | n | x | x
COc1cc(C(=O)OCC(=O)Nc2ccc(C(C)=O)cc2)ccc1OCC(=O)N1CCOCC1 | n | 66 | n | n | n
COc1ccc(-n2cc(CNCCc3ncc(C)[nH]3)c(-c3ccccc3Cl)n2)cc1 | n | 100 | n | x | n
Cc1cc(/C=C2\C(=N)N3N=CSC3=NC2=O)c(C)n1Cc1ccccc1 | n | x | n | n | x
CCOC(=O)Cc1csc(NC(=O)c2ccc(S(=O)(=O)N(CCOC)CCOC)cc2)n1 | n | n | n | n | n
COc1ccc(-c2nc3c(n2O)CCCC3=O)cc1OC | n | n | x | n | 60
Cc1cccc(N)c1-c1c(C)cccc1N | n | n | n | n | n
Cc1cc(N/N=C/c2ccccc2O)nc(-c2ccccc2O)n1 | n | 53 | n | n | 69
CCCOc1ccccc1N/C(N)=N/c1nc(C)cc(C)n1 | n | 90.0 | n | n | n
CC(C)Cn1c(SCC(=O)N2CCc3ccccc3C2)nc2cc(Cl)ccc2c1=O | n | 91 | n | n | n
CCOc1cc(/C=C2/SC(=S)NC2=O)ccc1OC(=O)c1ccco1 | n | n | n | n | 79.3
Cc1ccc(NC(=O)C(NC2CCCc3ccccc32)c2ccccc2)cc1Cl (stereo not given) | n | 58 | n | n | n
COc1ccc(CC2(CO)CCN(S(=O)(=O)N(C)C)CC2)cc1 | n | n | n | n | n
CCN1CCN(C(=S)Nc2ccc3nc4n(c(=O)c3c2)CCCCC4)CC1 | n | n | n | n | n
Cc1cccc(OCCSc2nc(N)cc(N)n2)c1 | n | x | n | x | x
CCNc1ccc(Br)cc(C(=O)/C=C/c2ccc(Cl)cc2)c1=O | n | 84 | n | n | n
COc1ccc(NC(=S)NCCc2ccccc2)c(OC)c1 | n | n | n | n | n
N#C/C(=C\c1cc2ccccc2nc1N1CCCCC1)C(N)=O | n | 76 | n | n | n
CCOc1ccc(NC(=O)N(C2CCCCC2)C(C)c2cccnc2)cc1 (stereo not given) | n | 86.9 | n | x | n
SMILES | m-calpain inh | L major viab | KCC2 mod | ROMK primary | WT yeast gro inh
CCc1nnc(NC(=O)CSc2ccc(-c3ccc(C)cc3)nn2)s1 | n | n | n | n | n
N#Cc1cccc(C(c2nnnn2C2CCCC2)N2CCCCCC2)c1 (stereo not given) | n | n | n | x | n
CC1=CC(=O)N(c2cccc(C(F)(F)F)c2)C1c1ccc(Cl)cc1 (stereo not given) | n | n | n | x | n
COc1ccc(S(N)(=O)=O)cc1C(=O)N1CCCC1 | n | n | n | n | n
O=c1c2ccccc2nc(SCc2cn3ccsc3n2)n1-c1ccccc1F | 51.6 | n | x | x | n
Cc1ccc(C(C)C)cc1OCCOCCN1CCCC1 | n | 100 | n | n | n
Cc1cc(OCCCCCN2CCCC2)ccc1Cl | n | 99 | n | n | n
O=C(Nc1ccc2c(c1)CCC2)c1cccc(F)c1 | n | 83 | n | x | n
N#Cc1c2n(c3c(=O)n(Cc4ccccc4)cnc13)CCCC2 | n | n | n | x | n
Cc1ccc2oc(=O)c3cc(C(=O)N4CCN(C)CC4)sc3c2c1 | n | x | n | n | x
CC(c1cccnc1)N(C(=O)Nc1ccccc1)C1CCCCC1 (stereo not given) | n | 78.0 | x | x | n
Cc1ccc(C(=O)Nc2ccc(N3CCCC3)cc2)cc1 | n | n | n | n | n
CCCCN(Cc1ccco1)C(=O)c1cc2c(=O)[nH]c3ccc(C)cc3c2s1 | n | n | x | x | n
Cc1nc(CCN2C(=O)c3ccccc3C2=O)cs1 | n | n | x | x | n
CC(C)CN1C(=O)C(=Nc2cccnc2)c2ccccc21 | n | 82 | n | n | n
S=C(N/N=C/c1ccccc1Cl)Nc1ccccc1 | n | n | 15.6 | x | n
CC(Oc1ccccc1)c1ccnc2nc(N3CCOCC3)nn12 (stereo not given) | n | n | n | n | n
CCC(c1nnc(SCC(=O)Nc2cc(Cl)ccc2C#N)n1C1CCCCC1)N(C)C (stereo not given) | n | 77 | n | n | n
C=C(C)C(=O)Nc1cccnc1Oc1ccc(F)cc1F | n | x | n | n | x
O=C(COc1ccc(S(=O)(=O)N2CCCC2)cc1)NCC1CCCO1 (stereo not given) | n | n | n | n | n
Cc1cc(Br)cc(C)c1OCC(=O)NNC(=O)CCC(=O)NCc1ccccc1 | n | n | n | n | n
CCOc1ccc(-c2ccc(SCC(=O)NCC3CCCO3)nn2)cc1 (stereo not given) | n | n | n | n | n
Cc1cc(C(=O)N2CCc3c([nH]c4ccccc34)C2c2cccc(Cl)c2)nn1C (stereo not given) | n | n | x | n | 61
CC(=O)Nc1cccc(C(=O)/C=C/c2ccc(C)cc2)c1 | n | 100 | n | x | n
COC(=O)c1c(-c2ccccc2)csc1NC1=NS(=O)(=O)c2ccccc21 | n | 89 | n | x | n
SMILES | m-calpain inh | L major viab | KCC2 mod | ROMK primary | WT yeast gro inh
COCCCNc1ncnc2nc[nH]c12 | n | n | x | x | n
COc1ccccc1C(=O)Nc1ccc(Br)cc1C | n | n | n | n | n
COc1ccc(N2CCN(c3ccc(NC(=O)C4CCCCC4)cc3C#N)CC2)cc1 | n | n | n | x | n
Cc1cccc(-n2ncc3c(N4CCCC4)ncnc32)c1 | n | n | n | n | n
CCCCN=C(NNc1ccc(Br)cc1)C(=O)OCC | n | n | n | x | 64.4
N#Cc1cccnc1N1CCN(C(=O)c2ccco2)CC1 | n | x | n | n | x
O=C(NN1C(=O)C2C3C=CC(C3)[C@H]2C1=O)c1cccnc1 (stereo not given in full) | n | n | n | x | n
Cc1ccc(C(=O)Nc2ccc(CN3CCCCC3)cc2)c(C)c1 | n | 74 | n | n | n
O=C(Nc1nc(NC(=O)c2ccco2)n(-c2ccccc2)n1)c1ccccc1 | n | 100 | n | n | n
Cc1ccc(C)c(-n2nnnc2SCC(=O)NNC(=O)c2ccco2)c1 | n | n | n | n | n
COC(=O)c1sc(S(=O)(=O)N2CCCCC2C(=O)O)c(C(=O)OC)c1C (stereo not given) | n | n | n | n | n
CCC(C)NCC(=O)Nc1cc(S(=O)(=O)N(CC)c2ccccc2)ccc1Cl (stereo not given) | n | 63.7 | n | n | n
CCCOc1ccc(C(=O)NCCC(=O)NCCCC(=O)OCC)cc1 | n | n | x | x | n
O=C(Nc1cccc(C(F)(F)F)c1)Nc1ccc(N2CCCC2)c(S(=O)(=O)Nc2ccccc2Cl)c1 | n | 100 | n | n | n

Source: PubChem BioAssay
